# Data from PubChem BioAssay.
# Active and inactive are the calls of the source.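 Rule for the calls: active = GFP response above 150% of the DMSO level; inconclusive = fewer than 70 events counted for a yeast strain; inactive = the rest.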
# Assay: yeast AGP1-GFP fluorescence change, single-dose – cell-based, flow cytometry, S. cerevisiae, cherry picks, confirmation (AID 2273);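 note: median GFP channel fluorescence over the whole cell population gate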
# Settings: S. cerevisiae AGP1-GFP strain, 3 h, at 10 µM
row,SMILES,"GFP response, % of DMSO"
1,CS(=O)(=O)N1N=C(c2ccco2)CC1c1ccc(Br)cc1 (stereo unspecified),96.8% (inactive)
2,O=C(Oc1ccnc2cc(Cl)ccc12)N1CCCCCC1,185% (active)
3,Cc1c([N+](=O)[O-])cnc(Sc2ccccc2)c1[N+](=O)[O-],97.6% (inactive)
4,Cc1cc(C(=O)Nc2nc(-c3ccccn3)cs2)ccc1[N+](=O)[O-],84.3% (inactive)
5,COc1cc(/C=C/C(=O)c2c(O)cc(C)oc2=O)cc(OC)c1O,101% (inactive)
6,COc1ccc2ccccc2c1/C=N/Nc1cccc(C(=O)O)c1,102% (inactive)
7,CCn1c(=O)c(C(=O)NC(C)C)c(O)c2ccccc21,97.8% (inactive)
8,CCOc1cc(N2CCOCC2)c(OCC)cc1NC(=O)C(NC(=O)c1ccco1)C(C)C (stereo unspecified),99.6% (inactive)
9,CNC(=O)/C(C#N)=C/c1c(N(Cc2ccccc2)Cc2ccccc2)nc2c(C)cccn2c1=O,103% (inactive)
10,O=C(COc1ccccc1)N1CCN(c2ncnc3c2cnn3-c2ccccc2)CC1,97.3% (inactive)
11,O=S(=O)(c1ccc(Oc2ccccc2)cc1)N1CCOCC1,94.1% (inactive)
12,O=S(=O)(/N=C(/Nc1ccc(F)cc1F)c1ccc(Cl)cc1)c1ccccc1,96.9% (inactive)
13,CC(=O)Nc1cccc(Oc2ccc(-c3noc(C)n3)cc2)c1,93.6% (inactive)
14,C/C(=N/NC(=O)c1ccc(C(C)(C)C)cc1)c1ccccn1,90% (inactive)
15,O=C(Sc1cccc2cccnc12)c1ccccc1Br,95.8% (inactive)
16,CCOc1cc(-c2nc3cc(C)ccn3c2NCC2CCCO2)ccc1O (stereo unspecified),97.9% (inactive)
